Where a name gives a salt, the structure may show the parent alone.
Test system: replication-induced senescent mouse newborn dermal fibroblasts (NBF)
Assay: relative cell viability of senescent cells (fraction); higher = less killing of senescent cells
Details: 1 µM; 3 days
Protocol: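 Replication-induced senescent newborn mouse skin fibroblasts (NBFs) in 24-well plates were treated with a Selleck FDA-approved drug library at 1 µM for 3 days.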

Compound | relative cell viability
Nc1ccn([C@H]2CC[C@@H](CO)O2)c(=O)n1 [Zalcitabine] | 0.129
Cc1nc(=O)c2cc(CN(C)c3ccc(C(=O)N[C@@H](CCC(=O)O)C(=O)O)s3)ccc2[nH]1 [Raltitrexed] | 0.916
CO[C@H]1/C=C/O[C@@]2(C)Oc3c(C)c(O)c4c(O)c(c5c(nc6cc(C)ccn65)c4c3C2=O)NC(=O)/C(C)=C\C=C\[C@H](C)[C@H](O)[C@@H](C)[C@@H](O)[C@@H](C)[C@H](OC(C)=O)[C@@H]1C [Rifaximin] | 0.971
NS(=O)(=O)c1cc2c(cc1Cl)NC(C(Cl)Cl)NS2(=O)=O (stereo not given) [Trichlormethiazide] | 0.981
OCCOCCN1CCN(C2=Nc3ccccc3Sc3ccccc32)CC1 [Quetiapine Fumarate] | 1.13
COc1ccc(-n2nc(C(N)=O)c3c2C(=O)N(c2ccc(N4CCCCC4=O)cc2)CC3)cc1 [Apixaban] | 0.89
CC(C)OC(=O)OCOP(=O)(CO[C@H](C)Cn1cnc2c(N)ncnc21)OCOC(=O)OC(C)C [Tenofovir Disoproxil Fumarate] | 0.84
COc1ccc([C@@H]2Sc3ccccc3N(CCN(C)C)C(=O)[C@@H]2OC(C)=O)cc1 [Diltiazem HCl] | 1.09
CNC(=O)c1ccccc1Sc1ccc2c(/C=C/c3ccccn3)n[nH]c2c1 [Axitinib] | 0.908
O=C(O)/C=C/c1ccc(Cn2ccnc2)cc1 [Ozagrel] | 1.02
CC[C@H]1OC(=O)[C@H](C)[C@@H](O[C@H]2C[C@@](C)(OC)[C@@H](O)[C@H](C)O2)[C@H](C)[C@@H](O[C@@H]2O[C@H](C)C[C@H](N(C)C)[C@H]2O)[C@](C)(O)C[C@@H](C)CN(C)[C@H](C)[C@@H](O)[C@]1(C)O [Azithromycin] | 0.879
CNC(=O)c1cc(Oc2ccc(NC(=O)Nc3ccc(Cl)c(C(F)(F)F)c3)cc2)ccn1 [Sorafenib Tosylate] | 0.528
Cc1ccc(NC(=O)c2ccc(CN3CCN(C)CC3)cc2)cc1Nc1nccc(-c2cccnc2)n1 [Imatinib (STI571)] | 1.12
CC(C)[C@H](N)C(=O)OCCOCn1cnc2c(=O)nc(N)[nH]c21 [Valaciclovir HCl] | 0.909
Cc1[nH]c(/C=C2\C(=O)Nc3ccccc32)c(C)c1CCC(=O)O [Orantinib (TSU-68, SU6668)] | 0.577
C[C@@H](O[C@H]1OCCN(Cc2n[nH]c(=O)[nH]2)[C@H]1c1ccc(F)cc1)c1cc(C(F)(F)F)cc(C(F)(F)F)c1 [Aprepitant] | 1.08
COc1ccccc1OCC(O)CO (stereo not given) [Guaifenesin] | 1.12
Nc1ccc(S(=O)(=O)Nc2ccccn2)cc1 [Sulfapyridine] | 0.951
NC(=O)c1cnccn1 [Pyrazinamide] | 1.17
CC(C)C[C@H](NC(=O)[C@@H](NC(=O)c1cccc(-c2ccccc2)n1)[C@@H](C)O)B(O)O | 1.1

Compound | relative cell viability
CN1CCN(CCOc2cc(OC3CCOCC3)c3c(Nc4c(Cl)ccc5c4OCO5)ncnc3c2)CC1 [Saracatinib (AZD0530)] | 0.626
COc1cc(Nc2ncc3c(n2)-c2ccc(Cl)cc2C(c2c(F)cccc2OC)=NC3)ccc1C(=O)O [Alisertib (MLN8237)] | 0.0819
O=C(c1ccccc1)c1ccc2n1CCC2C(=O)O (stereo not given) [Ketorolac] | 0.977
C[C@]1(c2nc3c(C(N)=O)cccc3[nH]2)CCCN1 [Veliparib (ABT-888)] | 0.885
CCC(C)(C)C(=O)O[C@H]1C[C@@H](C)C=C2C=C[C@H](C)[C@H](CC[C@@H]3C[C@@H](O)CC(=O)O3)[C@H]21 [Simvastatin] | 0.965
CCCc1nc2c(C)cc(-c3nc4ccccc4n3C)cc2n1Cc1ccc(-c2ccccc2C(=O)O)cc1 [Telmisartan] | 1.15
COc1cccc2c1C(=O)c1c(O)c3c(c(O)c1C2=O)CC(O)(C(=O)CO)CC3OC1CC(N)C(O)C(C)O1 (stereo not given) [Doxorubicin (Adriamycin) HCl] | 0.957
CC1COc2c(N3CCN(C)CC3)c(F)cc3c(=O)c(C(=O)O)cn1c23 (stereo not given) [Ofloxacin] | 1
CN(C)CCOc1ccc(/C(=C(/CCCl)c2ccccc2)c2ccccc2)cc1 [Toremifene Citrate] | 0.956
COc1cc([C@@H]2c3cc4c(cc3[C@@H](O[C@@H]3O[C@@H]5CO[C@@H](c6cccs6)O[C@H]5[C@H](O)[C@H]3O)[C@H]3COC(=O)[C@H]23)OCO4)cc(OC)c1O [Teniposide] | 1.08
CCN1CCN(C(=O)N[C@@H](C(=O)N[C@@H]2C(=O)N3C(C(=O)O)=C(CSc4nnnn4C)CS[C@H]23)c2ccc(O)cc2)C(=O)C1=O [Cefoperazone] | 1.03
O=C(/C=C/c1cccc(S(=O)(=O)Nc2ccccc2)c1)NO [Belinostat (PXD101)] | 0.941
CCc1c2c(nc3ccc(OC(=O)N4CCC(N5CCCCC5)CC4)cc13)-c1cc3c(c(=O)n1C2)COC(=O)[C@]3(O)CC [Irinotecan] | 0.893
NC(=O)C1CCCc2c1[nH]c1ccc(Cl)cc21 (stereo not given) [Selisistat (EX 527)] | 0.498
N=C(N)NC(=O)c1nc(Cl)c(N)nc1N [Amiloride HCl] | 0.768
C[C@@H](Oc1cc(-c2cnn(C3CCNCC3)c2)cnc1N)c1c(Cl)ccc(F)c1Cl | 0.71
NCCCCCC(=O)O [(6-)ε-Aminocaproic acid] | 0.983
CC1Cc2ccccc2N1NC(=O)c1ccc(Cl)c(S(N)(=O)=O)c1 (stereo not given) [Indapamide] | 0.965
Cc1ccc(NC(=O)c2ccc(CN3CCN(C)CC3)cc2)cc1Nc1nccc(-c2cccnc2)n1 [Imatinib Mesylate (STI571)] | 0.939
CC(C)Cn1cnc2c(N)nc3ccccc3c21 [Imiquimod] | 0.273
